Results reported in PubChem BioAssay (NCI).
Compounds without any hit were thinned out: in the full panel of roughly 83,000, 20% have a hit.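 Plates (96-well) were seeded with cells, treated with compound at one concentration, and incubated for 48 hours before percent growth was determined.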 The source made the active and inactive calls. Rule for the calls: active = growth percent below 10; inactive = the rest.

Assays:
Test in all cases: NCI-60 one-dose screen, 48 h (100 = growth as untreated, 0 = no growth, -100 = all killed)
Settings in all cases: 10 µM unless noted
[1] = test system: T-47D breast
[2] = test system: BT-549 breast
[3] = test system: MDA-MB-435 melanoma
[4] = test system: SW-620 colon
[5] = test system: MCF7 breast
[6] = test system: HCT-116 colon
[7] = test system: HCC-2998 colon
[8] = test system: KM12 colon
[9] = test system: MDA-MB-468 breast

Measured: growth

COc1cccc(-c2nc(Nc3ccc(S(N)(=O)=O)cc3)c3ccccc3n2)c1
inactive: [1] 20.9% | [2] 54.5% | [3] 38.8% | [4] 36.1% | [5] 19.8% | [6] 32.2% | [9] 24%
active: [7] 6.44% | [8] 6.75%

Nc1nc(-c2ccccc2)c(N=Nc2ccc(Cl)cc2[N+](=O)[O-])s1
inactive: [1] 61.2% | [2] 92.6% | [3] 105% | [4] 102% | [5] 60.3% | [6] 97.1% | [7] 102% | [8] 102% | [9] 89.7%

CN(C)c1nc(NCCNS(=O)(=O)c2ccc(C3=Nc4c(N)nc(N)nc4NC(c4ccccc4)C3)cc2)nc(Nc2ccc(F)cc2)n1 (configuration not stated)
inactive: [1] 39.8% | [2] 29.1% | [3] 41.6% | [4] 49.9% | [5] 17.3% | [6] 32.7% | [7] 31.9% | [8] 33.8%
active: [9] -35.8%

CCN(CC)c1ccc(/C=N/Nc2nc(-c3ccc(C)cc3)cs2)c(O)c1
inactive: [1] 68.7% | [2] 71.9% | [3] 96.7% | [4] 99.1% | [5] 67.8% | [6] 72.9% | [7] 106% | [8] 94.6% | [9] 66.7%

CCS(=O)(=O)N1CCCC(C(=O)Nc2nc3ccc(NC(=O)c4ccc(F)c(OC)c4F)cc3s2)C1 (configuration not stated)
active: [1] 7.96% | [9] 7.13%
inactive: [2] 13.2% | [3] 53.8% | [4] 88.7% | [5] 30.1% | [6] 41% | [7] 86.9% | [8] 61.6%

Nc1cccc(SCc2cc3ccccc3[nH]c2=O)c1
active: [8] 0.625%
inactive: [1] 33.3% | [2] 46.7% | [3] 30.5% | [4] 23.5% | [5] 37.4% | [6] 50.3% | [7] 26.8% | [9] 45.9%

Cc1ccc(S(=O)(=O)c2nc(S(=O)(=O)c3ccc(C)cc3)c(Cl)s2)cc1
active: [1] -24.6% | [4] -63.1% | [5] -57.1% | [6] -46.2% | [9] -78.8%
inactive: [2] 26.3% | [3] 50.5% | [7] 58.8% | [8] 23.9%

CC(=O)OC[C@@]1(C)C2CC[C@]3(C)C(CC=C4C5CC(C)(C)CC[C@]5(C(=O)Nc5ccc(C)cc5)CC[C@]43C)[C@@]2(C)C[C@@H](OC(C)=O)[C@@H]1OC(C)=O (some centres not stated)
active: [9] 8.22%
inactive: [1] 17.5% | [2] 51.3% | [3] 48.8% | [4] 40.5% | [5] 25.6% | [6] 24.7% | [7] 44.8% | [8] 51.9%

COc1ccc(/C=C/c2nc3ccccc3n3c(-c4ccc(Cl)cc4)nnc23)cc1
inactive: [1] 80.6% | [2] 114% | [3] 96.1% | [4] 99.2% | [5] 73.1% | [6] 88.3% | [7] 110% | [8] 93.1% | [9] 106%

CCOC(=O)/C=C/c1cccc2c1C(=O)NC(C)(c1cc3cc(Cl)ccc3oc1=O)N2 (configuration not stated)
active: [9] 3.88%
inactive: [1] 16.3% | [2] 24.7% | [3] 42.1% | [4] 40.9% | [5] 26.5% | [6] 17.6% | [7] 38.7% | [8] 26%

COc1cc(-c2nc3cc(Cl)c(Cl)cc3[nH]2)ccc1OCc1nnc(-c2cccs2)o1
inactive: [1] 84% | [2] 28.1% | [3] 55.2% | [4] 33% | [6] 29% | [7] 43.9% | [8] 71.5% | [9] 46.4%
active: [5] 3.79%

CCCCCCCCc1ccc(C(=O)Nc2cccc(P(=O)(O)O)c2)cc1
inactive: [1] 125% | [2] 110% | [3] 103% | [4] 100% | [5] 91.8% | [6] 94.3% | [7] 114% | [8] 103% | [9] 88.7%

Cc1ccccc1[C@H]1C(C(=O)c2ccc(Cl)cc2)C2(N[C@@H]1c1ccccc1)C(=O)Nc1ccccc12 (some centres not stated)
active: [1] 4.15% | [2] -66% | [3] -62.2% | [4] 0.765% | [5] -31.7% | [6] -84% | [7] -41.1% | [8] -30.8% | [9] -25.6%

COc1cc(-c2nc3ccc(C)cc3[nH]2)ccc1OCc1nnc(-c2ccc(Br)cc2)o1
active: [1] -14.6% | [9] -34.3%
inactive: [2] 23.8% | [3] 46.1% | [4] 35.5% | [5] 12.8% | [6] 11.5% | [7] 58.7% | [8] 37.7%

CC1(c2cc3cc(Cl)ccc3oc2=O)NC(=O)c2c(/C=C/C(=O)OC3CC4CCC3(C)C4(C)C)cccc2N1 (configuration not stated)
active: [9] -6.79%
inactive: [1] 24.4% | [2] 59.3% | [3] 81% | [4] 73% | [5] 37.4% | [6] 40.4% | [7] 82.6% | [8] 64.8%

CC1(C)CC[C@]2(C(=O)Nc3ccccc3)CC[C@]3(C)C(=CCC4[C@@]5(C)C[C@@H](O)[C@H](O)[C@@](C)(CO)C5CC[C@]43C)C2C1 (some centres not stated)
inactive: [1] 26.9% | [2] 57% | [3] 47.9% | [4] 72.2% | [5] 19.6% | [6] 34.3% | [7] 81.9% | [8] 55.7% | [9] 22.2%

CN(C)CCn1c2ccccc2c2nc3ccc([N+](=O)[O-])cc3nc21
active: [6] 0.47% | [7] 2.82% | [8] 1.62% | [9] -25.5%
inactive: [1] 14.3% | [2] 12.5% | [3] 22.3% | [4] 12.2% | [5] 12.4%

O=C(c1ccc(OCCN2CCOCC2)cc1)C1[C@H](c2ccc(Cl)cc2)[C@@H](c2ccccc2)NC12C(=O)Nc1ccc(Br)cc12 (some centres not stated)
active: [5] 1.4% | [6] 4.57% | [7] -41.2% | [9] -8.11%
inactive: [1] 26.3% | [2] 54.1% | [3] 39.1% | [4] 37.3% | [8] 11.7%

O=C(/C=C/Nc1ccc(Cl)cc1)c1ccc2c(c1)Nc1ccccc1S2
inactive: [1] 62.1% | [2] 24.6% | [3] 55.1% | [4] 54.8% | [5] 40.1% | [6] 39.2% | [7] 44.2% | [8] 69.3% | [9] 43.4%

O=C(N=Nc1c(O)[nH]c2ccc([N+](=O)[O-])cc12)c1ccc2nc(-c3ccccc3)[nH]c2c1
inactive: [1] 12.5% | [2] 53.4% | [3] 79.1% | [4] 83.8% | [5] 18.7% | [6] 10.7% | [7] 27.4% | [8] 99.5% | [9] 10.6%

CCCCSc1nc(NCCc2c[nH]c3ccccc23)c(C#N)c(-c2ccc(F)cc2)n1
inactive: [1] 48.5% | [2] 101% | [3] 73.1% | [4] 60.4% | [5] 44.8% | [6] 26.5% | [7] 64.9% | [8] 32% | [9] 69.8%

N=C1N=C(SCc2nc3ccccc3[nH]2)NC(=O)/C1=C/c1ccc(Cl)cc1
inactive: [1] 93.2% | [2] 114% | [3] 102% | [4] 98.5% | [5] 96.9% | [6] 105% | [7] 109% | [8] 104% | [9] 116%

CC1[C@H]2[C@H](C[C@H]3[C@@H]4CC=C5c6sc(Nc7ccccc7F)nc6CC[C@]5(C)[C@H]4CC[C@@]32C)O[C@]12CC[C@@H](C)CO2 (some centres not stated)
inactive: [2] 55.2%
active: [1] -60.2% | [3] -83.5% | [4] -75.4% | [5] -66.8% | [6] -94.3% | [7] -82.1% | [8] -90.7% | [9] -63.1%

CCCSc1nc(NCCc2c[nH]c3ccccc23)c(C#N)c(-c2ccccc2)n1
inactive: [1] 16.1% | [2] 89.3% | [3] 83.4% | [4] 56.9% | [5] 24.9% | [6] 32% | [7] 59.9% | [8] 42.1% | [9] 53.8%

Cc1ccc(C2CC(c3ccc(S(=O)(=O)NCCNc4nc(Nc5ccc(F)cc5)nc(N(C)C)n4)cc3)=Nc3c(N)nc(N)nc3N2)cc1 (configuration not stated)
inactive: [1] 53% | [2] 58% | [3] 55.2% | [4] 54.1% | [5] 18.7% | [6] 27.2% | [7] 32.4% | [8] 40.9%
active: [9] -12.8%

Cc1ccc(/C=C/c2n(Cc3ccc4ccccc4c3)c3ccccc3[n+]2Cc2ccc3ccccc3c2)cc1
active: [1] -51.1% | [2] -69.9% | [3] -78.2% | [4] -75.1% | [5] -78.3% | [6] -40.8% | [7] -87.3% | [8] -88.5% | [9] -78.6%

CNS(=O)(=O)c1ccc(Nc2ccc(C(F)(F)F)cc2)c(-c2cn(C)cn2)c1
active: [9] -1.31%
inactive: [1] 47.7% | [2] 58.7% | [3] 55.5% | [4] 70.9% | [5] 42.3% | [6] 49.4% | [7] 43.6% | [8] 35.9%

Cc1ccc(NCC(=O)Cn2cc(COc3ccc(C=Nc4cnc5ccccc5c4)cc3)nn2)cc1
inactive: [1] 105% | [2] 115% | [3] 113% | [4] 113% | [5] 102% | [6] 110% | [7] 101% | [8] 105% | [9] 100%
